According to PubChem BioAssay (NCATS):
Records with an inconclusive call do not appear. Where a call stands in place of a potency, no number is given. Calls of active or inactive are those of the source. Unless noted, the call rests on the fitted dose curve; in most records, active means well fitted curve in the direction sought with a large enough effect; inconclusive means small, poorly fitted or top-dose-only effect, or another doubt; inactive means no such curve, though single readings can be large; an effect the other way counts as inactive or inconclusive.

Tests used:
[1] = molecular target: Cytochrome P450 1A2 (Homo sapiens) (UniProt P05177); assay: p450-cyp1a2 (AID 410; calls by dose curve; further: potency means the concentration at half of the fitted maximal effect)
Summary of the method: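 Luminescent demethylation readout: Luciferin-ME (100uM, equal to Km) turned over by 20nM CYP1A2 for 60 min at room temperature after NADPH regeneration addition, following 10 min compound preincubation. Normalization used 57 uM furafylline as full inhibition.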

[2] = molecular target: Glucocorticoid receptor (Homo sapiens) (UniProt P04150); assay: GR-GFP Redistribution (AID 450;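 active means compounds whose dose series gives a full or clear partial fitted curve of increased nuclear translocation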; further: potency means the concentration at half of the fitted maximal effect); details: U2OS GR-GFP nuclear translocation, laser cytometry, 2 h
[3] = molecular target: Glucocorticoid receptor (Homo sapiens) (UniProt P04150); assay: GR-EFC Redistribution (AID 451; calls by dose curve; further: potency means the concentration at half of the fitted maximal effect); details: CHO-K1 GR-EFC translocation, beta-gal luminescence, 2 h
Summary of the method: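 CHO-K1 cells expressing nuclear EA and GR-ED fragments of b-gal; compounds titrated up to 46 uM final, 2 h at 37 C. GR nuclear translocation read as complemented b-gal luminescence after 1 h RT detection.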

[4] = molecular target: Mitogen-activated protein kinase 10 (Mus musculus) (UniProt Q61831); assay: JNK3 AlphaScreen Assay (AID 530; active means well fitted curve in either direction with a large enough effect, not every such curve was filed as active;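 further: kinase came from lysate of stimulated human HepG2 cells; signal reports phosphorylation of biotinylated GST-cJun 1-79 at Ser73 with 10 µM ATP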)
Summary of the method: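 Activity was read by AlphaScreen after JNK3-containing HepG2 lysate (cytokine pre-activated) phosphorylated biotinylated GST-cJun with 10 uM ATP at room temperature. Phospho-Ser73 cJun antibody with Protein-A acceptor beads provided detection.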

[5] = molecular target: 3',5'-cyclic-AMP phosphodiesterase 4B (Homo sapiens) (UniProt Q07343); assay: qHTS Assay for Inhibitors of PDE-IV (AID 607; active means well fitted activation curve with a large enough effect in the main read-out, with a control signal flat, not every such curve was filed as active)
Summary of the method: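 The readout is membrane depolarisation from a cAMP-sensing CNG channel, detected with a potential dye at ex 535/em 590. Cells were HEK293-derived (endogenous PDE-IV) at 1000 cells/well, titrated up to 22.9 uM final.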

[6] = qHTS Assay for Lipid Storage Modulators (AID 1519; calls by dose curve); details: Drosophila S3 cells, BODIPY lipid droplet/cell ratio, laser cytometry, cells loaded with oleic acid
Summary of the method: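 Cells seeded at 5,000 per well were treated with compounds over a concentration series and loaded with oleic acid (400 uM, as added). Lipid droplet fluorescence (488 nm excitation, 500-530 nm channel) was read by laser-scanning cytometry and normalized to 20 uM Triacsin C.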

[7] = molecular target: Ubiquitin carboxyl-terminal hydrolase 1 (Homo sapiens) (UniProt O94782); assay: Inhibitors of USP1/UAF1: Pilot qHTS (AID 504865);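 further: rhodamine fluorescence freed from ubiquitin-rhodamine substrate followed over time; top concentration of the series differs between compounds; nearly all actives have a fitted effect of over 35% in size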
Summary of the method: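 USP1/UAF1 complex (1nM) preincubated with compound 15 min at room temperature, then Ub-Rho substrate (150nM final) added. Fluorescence read kinetically at 480/540 nm, 6 reads every 60 seconds. Buffer: 50mM HEPES pH 7.8, 0.5mM EDTA, 0.1 mg/ml BSA, 1mM TCEP, 0.01% Tween-20.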

[8] = Primary qHTS for small molecule stabilizers of the endoplasmic reticulum resident proteome: Secreted ER Calcium Modulated Protein (SERCaMP) assay (AID 1508630)
Summary of the method: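 The SH-SY5Y reporter protocol was run at 3 concentrations up to 38.3 uM (primary) or 11 concentrations (follow-up): 16 h compound, 100 nM thapsigargin for 4 h, then extracellular luciferase luminescence.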

[9] = molecular target: Rap guanine nucleotide exchange factor 3 (Homo sapiens) (UniProt O95398); assay: Confirmatory qHTS for antagonist of cAMP-regulated guanine nucleotide exchange factor 3 (EPAC1) (AID 1645880); further: nearly all actives have a fitted effect of over 55% in size; further: potency means the concentration at half of the fitted maximal effect
Summary of the method: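 Released BODIPY-GDP fluoresces less than Rap1-bound BODIPY-GDP; the signal is followed at 480/540 nm at 5-min intervals over 30 min, after 5 min at room temperature. Reactions contain 100 nM EPAC1, 250 nM RAP1B-BODIPY-GDP and 50 uM GDP; results are normalized to ATA and DMSO.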

[10] = molecular target: Rap guanine nucleotide exchange factor 3 (Homo sapiens) (UniProt O95398); assay: Confirmatory qHTS for agonist of cAMP-regulated guanine nucleotide exchange factor 3 (EPAC1) (AID 1645881);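 further: EPAC1 catalysed release of BODIPY-GDP from Rap1B seen as fluorescence loss; nearly all actives have a fitted effect of over 75% in size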
[11] = molecular target: Rap guanine nucleotide exchange factor 4 (Homo sapiens) (UniProt Q8WZA2); assay: Confirmatory qHTS for agonist of cAMP-regulated guanine nucleotide exchange factor 4 (EPAC2) (AID 1645884);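 further: nucleotide exchange releases bodipy-GDP from Rap1 and this lowers its fluorescence; nearly all actives have a fitted effect of over 65% in size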
[12] = AP1 Signaling Pathway (AID 357; active means well fitted curve in either direction with a large enough effect, not every such curve was filed as active;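 further: ME-180 reporter cells stimulated with EGF at its EC50 level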); details: ME-180 AP-1-bla reporter, EGF-induced, beta-lactamase ratio, 5 h; at 7.69 µM (top of the series) unless noted
Summary of the method: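 Modulation of EGF-driven AP-1 transcription was assessed with a beta-lactamase reporter in ME-180 cells. Compound and EC50 EGF were co-incubated 5 hours at 37 °C before 2.5-hour CCF4 loading at room temperature and dual-emission reading.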

[13] = Stat Signaling Pathway (AID 446; active means well fitted curve in either direction with a large enough effect, not every such curve was filed as active;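 further: ME-180 cervical cancer cells given 40 pM IL-6 alongside compound; SIE-controlled beta-lactamase reporter measured as 460/530 nm FRET emission ratio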); details: ME-180 (cervical carcinoma) SIE beta-lactamase reporter, IL-6 stimulated, 5 h; at 7.69 µM (top of the series) unless noted
Summary of the method: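 Emission at 460 and 530 nm (excitation 405 nm) reports SIE-controlled beta-lactamase in ME-180 cells. Cells received compound with 40 pM IL-6 for 5 hrs at 37 C; data scaled between 300 pM IL-6 and 125 nM JAK-inhibitor controls.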

[14] = molecular target: Cytochrome P450 3A4 (Homo sapiens) (UniProt P08684); assay: qHTS Assay for Activators of Cytochrome P450 3A4 (AID 885); further: nearly all actives have a fitted effect of over 65% in size
Summary of the method: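 Activators are scored by enhanced luminescence from CYP3A4 conversion of luciferin-PPXE (25uM, equal to KM) to luciferin, after 60 min at RT with an NADPH-regenerating system.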

[15] = molecular target: Dual specificity protein kinase CLK4 (Homo sapiens) (UniProt Q9HAZ1); assay: qHTS Assay for Inhibitors of CDC-like Kinase 4 (Kinase-Glo Assay) (AID 1770); further: nearly all actives have a fitted effect of over 65% in size
Summary of the method: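 Recombinant human Clk4 (25 nM) phosphorylated RS repeat peptide (100 uM) with 1 uM ATP in Tris pH 7.5/MgCl2/EGTA/DTT/Triton buffer for 4.5 h at room temperature. Residual ATP was quantified by Kinase-Glo luciferase luminescence.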

[16] = molecular target: Dual specificity protein kinase CLK4 (Homo sapiens) (UniProt Q9HAZ1); assay: qHTS Assay for Inhibitors of CDC-like Kinase 4 (ADP-FP Assay) (AID 1795); further: nearly all actives have a fitted effect of over 60% in size
Summary of the method: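 Recombinant human Clk4 (6.25 nM) phosphorylated RS repeat peptide (100 uM) with 1 uM ATP in Tris pH 7.5/MgCl2/EGTA/DTT/Triton buffer for one hour. ADP was quantified by Transcreener competitive fluorescence polarization against an ADP calibration curve.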

[17] = molecular target: Rap guanine nucleotide exchange factor 4 (Homo sapiens) (UniProt Q8WZA2); assay: Confirmatory qHTS for antagonist of cAMP-regulated guanine nucleotide exchange factor 4 (EPAC2) (AID 1645885); further: nearly all actives have a fitted effect of over 25% in size
[18] = molecular target: Lysosomal acid glucosylceramidase (Homo sapiens) (UniProt P04062); assay: Glucocerebrosidase-p2 (AID 348; in the data active means potency below about 10 µM; further: potency means the concentration at half of the fitted maximal effect); details: purified GBA, blue fluorogenic substrate, 40 min
Summary of the method: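 Normal human glucocerebrosidase (0.2 nM) with blue fluorogenic substrate (80 uM final) in citrate/phosphate pH 5.9 with 10mM sodium taurocholate, 0.01% tween-20; 40 min RT, NaOH/glycine stop; fluorescence Ex 365/Em 440; AC50 from a titration from 0.6 nM upwards.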

[19] = NFAT Signaling Pathway (AID 444; active means well fitted curve in either direction with a large enough effect, not every such curve was filed as active;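 further: carbachol stimulus at about its EC50 of 1 µM final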); details: Jurkat NFAT-bla M1, carbachol, beta-lactamase ratio, 5 h; at 7.69 µM (top of the series) unless noted
Summary of the method: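 Jurkat cells with NFAT-driven β-lactamase reporter and co-expressed M1 receptor, stimulated with carbachol (final 1 uM, ~EC50), compound titration, 5 h at 37 °C. CCF4 loaded 1 h at RT; 460/530 nm ratio gave %activity and AC50.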

[20] = molecular target: Dual specificity protein kinase CLK4 (Homo sapiens) (UniProt Q9HAZ1); assay: qHTS Assay for Inhibitors of CDC-like Kinase 4 (ADP-Glo Assay) (AID 1771); further: nearly all actives have a fitted effect of over 70% in size
Summary of the method: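 ADP production was read by ADP-Glo luminescence after residual ATP depletion, following 1 h room-temperature reaction of 25 nM Clk4, 1 uM ATP and 100 uM RS peptide with MgCl2, EGTA, DTT and Triton X-100.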

Lysosomal acid glucosylceramidase (Homo sapiens), sequence (P04062 whole entry, looked up): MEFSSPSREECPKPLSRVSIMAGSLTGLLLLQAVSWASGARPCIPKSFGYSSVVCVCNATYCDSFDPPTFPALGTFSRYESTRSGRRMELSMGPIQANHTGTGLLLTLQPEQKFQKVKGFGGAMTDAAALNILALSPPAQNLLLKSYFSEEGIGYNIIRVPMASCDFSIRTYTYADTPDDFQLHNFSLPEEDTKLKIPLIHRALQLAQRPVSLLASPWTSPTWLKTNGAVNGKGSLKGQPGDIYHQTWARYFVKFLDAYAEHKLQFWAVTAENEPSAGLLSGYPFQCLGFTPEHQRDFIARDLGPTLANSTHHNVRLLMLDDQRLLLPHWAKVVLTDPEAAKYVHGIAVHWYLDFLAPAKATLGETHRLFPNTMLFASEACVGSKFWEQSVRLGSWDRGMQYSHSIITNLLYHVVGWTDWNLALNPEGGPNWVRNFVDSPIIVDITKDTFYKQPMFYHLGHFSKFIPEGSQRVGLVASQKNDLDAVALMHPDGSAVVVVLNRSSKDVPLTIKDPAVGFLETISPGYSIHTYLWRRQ
Ubiquitin carboxyl-terminal hydrolase 1 (Homo sapiens), sequence (O94782 whole entry, looked up): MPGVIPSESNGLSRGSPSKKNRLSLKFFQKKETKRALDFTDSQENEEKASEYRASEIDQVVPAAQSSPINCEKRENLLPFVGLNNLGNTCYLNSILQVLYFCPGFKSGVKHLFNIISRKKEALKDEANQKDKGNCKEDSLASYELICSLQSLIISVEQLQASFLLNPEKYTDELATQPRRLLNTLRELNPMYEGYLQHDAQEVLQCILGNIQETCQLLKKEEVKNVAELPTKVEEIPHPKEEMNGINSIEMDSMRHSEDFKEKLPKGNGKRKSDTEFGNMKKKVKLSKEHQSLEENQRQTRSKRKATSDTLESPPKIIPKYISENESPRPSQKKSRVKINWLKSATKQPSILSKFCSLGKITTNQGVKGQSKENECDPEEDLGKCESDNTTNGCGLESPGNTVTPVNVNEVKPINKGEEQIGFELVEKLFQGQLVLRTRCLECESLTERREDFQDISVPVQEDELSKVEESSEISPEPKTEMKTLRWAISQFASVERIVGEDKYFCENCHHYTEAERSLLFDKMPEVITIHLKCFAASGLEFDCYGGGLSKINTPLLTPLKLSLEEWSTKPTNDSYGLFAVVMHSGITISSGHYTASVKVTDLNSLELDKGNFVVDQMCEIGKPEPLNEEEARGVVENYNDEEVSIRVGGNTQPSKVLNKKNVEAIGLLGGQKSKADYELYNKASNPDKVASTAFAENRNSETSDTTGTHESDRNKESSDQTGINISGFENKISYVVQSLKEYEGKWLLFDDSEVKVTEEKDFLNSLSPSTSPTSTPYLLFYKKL
Rap guanine nucleotide exchange factor 3 (Homo sapiens), sequence (O95398 whole entry, looked up): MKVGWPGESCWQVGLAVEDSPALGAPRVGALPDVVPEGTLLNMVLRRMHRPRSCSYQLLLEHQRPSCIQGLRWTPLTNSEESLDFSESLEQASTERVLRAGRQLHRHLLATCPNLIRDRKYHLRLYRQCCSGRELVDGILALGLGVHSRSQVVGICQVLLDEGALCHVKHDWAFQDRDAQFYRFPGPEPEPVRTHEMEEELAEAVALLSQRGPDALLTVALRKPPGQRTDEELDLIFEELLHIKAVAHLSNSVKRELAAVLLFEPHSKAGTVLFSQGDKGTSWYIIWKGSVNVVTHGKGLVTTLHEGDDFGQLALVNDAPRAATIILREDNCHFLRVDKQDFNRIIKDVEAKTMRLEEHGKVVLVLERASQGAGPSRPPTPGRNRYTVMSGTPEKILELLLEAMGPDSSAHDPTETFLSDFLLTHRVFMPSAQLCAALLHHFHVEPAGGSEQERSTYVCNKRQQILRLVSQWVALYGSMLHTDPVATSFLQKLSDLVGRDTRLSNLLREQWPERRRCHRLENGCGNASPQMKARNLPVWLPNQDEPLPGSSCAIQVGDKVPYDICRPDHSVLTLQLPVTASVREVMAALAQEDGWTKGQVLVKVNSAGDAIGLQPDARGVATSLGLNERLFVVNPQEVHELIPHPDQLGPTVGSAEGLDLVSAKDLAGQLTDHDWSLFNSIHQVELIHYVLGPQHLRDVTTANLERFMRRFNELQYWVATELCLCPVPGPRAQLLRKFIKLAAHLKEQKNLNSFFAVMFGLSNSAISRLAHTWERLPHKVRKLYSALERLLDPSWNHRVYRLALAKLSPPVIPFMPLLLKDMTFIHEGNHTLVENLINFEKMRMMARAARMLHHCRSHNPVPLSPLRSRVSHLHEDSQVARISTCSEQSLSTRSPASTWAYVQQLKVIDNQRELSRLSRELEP
Cytochrome P450 1A2 (Homo sapiens), sequence (P05177 whole entry, looked up): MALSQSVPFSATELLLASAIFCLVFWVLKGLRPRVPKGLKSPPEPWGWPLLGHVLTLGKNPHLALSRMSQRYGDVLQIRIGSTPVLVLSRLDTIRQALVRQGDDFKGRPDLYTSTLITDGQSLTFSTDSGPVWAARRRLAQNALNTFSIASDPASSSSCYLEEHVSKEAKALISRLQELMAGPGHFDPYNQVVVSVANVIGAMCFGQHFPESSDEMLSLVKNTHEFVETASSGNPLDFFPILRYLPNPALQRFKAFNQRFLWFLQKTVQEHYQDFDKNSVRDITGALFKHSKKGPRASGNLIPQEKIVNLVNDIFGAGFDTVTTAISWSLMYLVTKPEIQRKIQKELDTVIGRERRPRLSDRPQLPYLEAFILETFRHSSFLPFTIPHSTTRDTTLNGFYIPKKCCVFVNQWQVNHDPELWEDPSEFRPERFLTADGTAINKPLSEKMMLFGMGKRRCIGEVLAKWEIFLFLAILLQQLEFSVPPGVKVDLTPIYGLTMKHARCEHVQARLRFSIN
Rap guanine nucleotide exchange factor 4 (Homo sapiens), sequence (Q8WZA2 whole entry, looked up): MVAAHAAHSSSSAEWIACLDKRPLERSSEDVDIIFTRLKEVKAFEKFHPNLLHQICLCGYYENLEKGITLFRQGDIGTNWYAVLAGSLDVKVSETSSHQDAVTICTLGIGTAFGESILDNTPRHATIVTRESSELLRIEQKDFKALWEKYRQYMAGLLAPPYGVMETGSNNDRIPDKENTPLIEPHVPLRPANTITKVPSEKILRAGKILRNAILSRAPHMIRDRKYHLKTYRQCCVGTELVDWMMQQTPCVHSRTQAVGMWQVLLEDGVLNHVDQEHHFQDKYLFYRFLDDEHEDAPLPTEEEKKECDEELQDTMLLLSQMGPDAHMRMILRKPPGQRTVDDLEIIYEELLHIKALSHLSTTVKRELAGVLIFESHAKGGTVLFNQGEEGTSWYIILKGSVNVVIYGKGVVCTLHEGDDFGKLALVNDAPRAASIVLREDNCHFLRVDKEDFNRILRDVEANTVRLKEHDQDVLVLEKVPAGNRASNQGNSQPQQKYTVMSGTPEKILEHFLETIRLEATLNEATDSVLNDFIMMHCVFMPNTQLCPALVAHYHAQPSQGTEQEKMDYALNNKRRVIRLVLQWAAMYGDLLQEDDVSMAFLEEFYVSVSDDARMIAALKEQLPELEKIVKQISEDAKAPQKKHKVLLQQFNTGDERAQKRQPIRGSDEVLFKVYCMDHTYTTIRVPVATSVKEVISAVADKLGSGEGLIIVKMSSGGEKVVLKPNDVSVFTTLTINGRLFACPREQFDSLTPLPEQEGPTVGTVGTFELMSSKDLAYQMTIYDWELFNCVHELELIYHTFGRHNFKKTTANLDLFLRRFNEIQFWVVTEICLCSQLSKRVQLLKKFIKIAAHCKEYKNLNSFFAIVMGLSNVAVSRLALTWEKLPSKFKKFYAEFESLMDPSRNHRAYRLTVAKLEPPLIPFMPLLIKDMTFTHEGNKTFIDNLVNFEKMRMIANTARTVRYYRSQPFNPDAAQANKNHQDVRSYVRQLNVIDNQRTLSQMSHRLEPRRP
Dual specificity protein kinase CLK4 (Homo sapiens), sequence (Q9HAZ1 whole entry, looked up): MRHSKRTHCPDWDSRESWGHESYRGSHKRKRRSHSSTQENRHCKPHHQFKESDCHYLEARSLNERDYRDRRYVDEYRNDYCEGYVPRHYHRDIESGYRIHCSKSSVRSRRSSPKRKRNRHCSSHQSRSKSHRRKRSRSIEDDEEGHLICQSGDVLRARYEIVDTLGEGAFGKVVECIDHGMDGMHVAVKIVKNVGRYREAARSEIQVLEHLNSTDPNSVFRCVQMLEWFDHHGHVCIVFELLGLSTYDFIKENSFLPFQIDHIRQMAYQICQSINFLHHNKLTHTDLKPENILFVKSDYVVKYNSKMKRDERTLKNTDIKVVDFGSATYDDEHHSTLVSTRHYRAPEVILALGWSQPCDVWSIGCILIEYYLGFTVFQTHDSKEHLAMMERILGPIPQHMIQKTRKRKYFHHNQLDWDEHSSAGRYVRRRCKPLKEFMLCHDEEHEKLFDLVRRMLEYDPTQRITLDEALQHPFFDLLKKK
Glucocorticoid receptor (Homo sapiens), sequence (P04150 whole entry, looked up, the tested form may be a part): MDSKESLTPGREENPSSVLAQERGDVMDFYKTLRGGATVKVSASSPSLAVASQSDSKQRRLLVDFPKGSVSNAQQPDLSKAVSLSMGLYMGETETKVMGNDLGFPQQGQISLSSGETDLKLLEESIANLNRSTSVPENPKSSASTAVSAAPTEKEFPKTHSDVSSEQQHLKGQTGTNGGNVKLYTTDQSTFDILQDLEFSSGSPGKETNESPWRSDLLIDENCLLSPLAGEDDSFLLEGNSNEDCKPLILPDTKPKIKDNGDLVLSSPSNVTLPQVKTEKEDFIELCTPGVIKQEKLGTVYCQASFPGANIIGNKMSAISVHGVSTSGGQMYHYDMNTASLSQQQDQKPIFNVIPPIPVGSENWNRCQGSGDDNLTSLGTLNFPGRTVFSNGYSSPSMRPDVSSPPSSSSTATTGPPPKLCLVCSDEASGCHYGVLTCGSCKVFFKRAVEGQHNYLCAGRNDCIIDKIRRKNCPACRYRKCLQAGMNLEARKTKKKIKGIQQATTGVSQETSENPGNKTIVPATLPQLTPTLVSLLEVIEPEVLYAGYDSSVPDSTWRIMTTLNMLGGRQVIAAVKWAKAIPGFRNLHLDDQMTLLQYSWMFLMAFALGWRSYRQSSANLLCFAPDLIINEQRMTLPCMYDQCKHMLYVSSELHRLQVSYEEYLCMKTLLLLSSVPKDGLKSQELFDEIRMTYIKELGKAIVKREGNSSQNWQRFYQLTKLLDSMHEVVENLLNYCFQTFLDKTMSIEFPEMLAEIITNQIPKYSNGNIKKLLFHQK

Clc1cccc2c1CN(C1=NCCN1)C2
Potency [1]: 0.398 µM (active)
Potency [2]: > 46 µM (inactive)
Potency [3]: > 46 µM (inactive)
Potency [4]: inactive
Potency [5]: inactive
activity change, negative = inhibition ([6]; at 57.5 µM (top of the series)): 3.4% (inactive)
max response ([6]; measured here: cell count channel max response): 12.9%
max response ([6]; measured here: lipid channel max response): 20.6%
Potency [7]: inactive
outcome [8]: inactive

CCCCCc1c2c(cc(O)c1C(=O)O)OC(=O)c1cc(C(=O)CCCC)c(OC)cc1O2
outcome [8]: inactive
Potency [9]: 42.6 µM (active)
Potency [10]: inactive
Potency [11]: inactive

COc1ccccc1CNc1nc(-c2ccc3c(c2)OCO3)nc2ccccc12
activity change, negative = inhibition [12]: 24.7% (inactive)
Potency [1]: 0.631 µM (active)
activity, negative = inhibition [13]: -8.69% (inactive)
Potency [2]: > 46 µM (inactive)
Potency [3]: > 46 µM (inactive)
Potency [4]: inactive
Potency [5]: inactive
Potency [14]: inactive
Potency [15]: inactive
Potency [16]: inactive
Potency [7]: inactive
outcome [8]: inactive
Potency [9]: inactive
Potency [10]: inactive
Potency [11]: inactive
Potency [17]: inactive

O=c1c(-c2cc(F)cc(F)c2)nc2cncnc2n1Cc1ccccc1Cl
Potency [18]: > 11.4 µM (inactive)
activity change, negative = inhibition [12]: 5.85% (inactive)
Potency [1]: 5.01 µM (active)
activity change, negative = inhibition [19]: -19.2% (inactive)
activity, negative = inhibition [13]: -6.37% (inactive)
Potency [2]: > 9.22 µM (inactive)
Potency [3]: > 46 µM (inactive)
Potency [4]: inactive
Potency [5]: inactive
Potency [14]: inactive
Potency [15]: inactive
Potency [20]: inactive
Potency [7]: inactive
outcome [8]: inactive
Potency [9]: inactive
Potency [10]: inactive
Potency [11]: inactive
Potency [17]: inactive

N#CCCn1c(=O)c(-c2cccs2)nc2cnc(N3CCOCC3)nc21
Potency [18]: > 11.4 µM (inactive)
activity change, negative = inhibition [12]: 3.31% (inactive)
activity change, negative = inhibition [19]: -28.6% (inactive)
activity, negative = inhibition [13]: 17.9% (inactive)
Potency [2]: > 9.22 µM (inactive)
Potency [3]: > 46 µM (inactive)
Potency [4]: inactive
Potency [5]: inactive
Potency [15]: inactive
Potency [20]: inactive
Potency [16]: inactive
outcome [8]: inactive
Potency [9]: inactive
Potency [10]: inactive
Potency [11]: inactive
Potency [17]: inactive

Cn1cccc1C(=O)N1CCC2(CC1)CN(c1cccc(-c3ccccc3)c1)C2
Potency [18]: > 11.4 µM (inactive)
activity change, negative = inhibition [12]: -14% (inactive)
Potency [1]: 25.1 µM (active)
activity change, negative = inhibition [19]: -2.77% (inactive)
activity, negative = inhibition [13]: -13.7% (inactive)
Potency [3]: > 46 µM (inactive)
Potency [5]: inactive
outcome [8]: inactive
Potency [9]: inactive
Potency [10]: inactive
Potency [11]: inactive

COc1ccc(Oc2ncc3nc(-c4cc(F)cc(F)c4)c(=O)n(C[C@H]4CCCO4)c3n2)cc1
Potency [18]: > 11.4 µM (inactive)
activity change, negative = inhibition [12]: -5.29% (inactive)
activity change, negative = inhibition [19]: -11.6% (inactive)
activity, negative = inhibition [13]: -0.431% (inactive)
Potency [2]: > 9.22 µM (inactive)
Potency [3]: > 46 µM (inactive)
Potency [4]: inactive
Potency [16]: inactive
Potency [7]: inactive
outcome [8]: inactive
Potency [9]: inactive
Potency [10]: inactive
Potency [11]: inactive
Potency [17]: inactive
